Activity calls are given as the source filed them. Rule for the calls: active = hit-call score of the fitted dose curve at least 0.9, where 1 is the maximum; inactive = score below 0.9.
target: Myc proto-oncogene protein (Homo sapiens) (UniProt P01106); assay: ATG_Myc_CIS: Attagene CIS-FACTORIAL HepG2 Assay for human Myelocytomatosis (Myc) Proto-Oncogene Transcription Factor (AID 2282990); details: HepG2, Attagene cis-reporter transcription factor activity; actives raise or lower the signal
Protocol: ATG_CIS is a cell-based, multiplexed-readout assay that uses HepG2, a human liver cell line, with measurements taken at 24 hours after chemical dosing in a 24-well plate.ATG_Myc_CIS is one of 52 assay component(s) measured or calculated from the ATG_CIS assay. It is designed to make measurements of mRNA induction, a form of inducible reporter, as detected with fluorescence intensity signals by Reverse transcription polymerase chain reaction (RT-PCR) and Capillary electrophoresis technology.Data from the assay component ATG_Myc_CIS was analyzed into 1 assay endpoint. This assay endpoint, ATG_Myc_CIS, was analyzed with bidirectional fitting relative to DMSO as the negative control and baseline of activity. Using a type of inducible reporter, measures of mRNA for gain or loss-of-signal activity can be used to understand the reporter gene at the transcription factor-level as they relate to the gene MYC. Furthermore, this assay endpoint can be referred to as a primary readout, because this assay has produced multiple assay endpoints where this one serves a reporter gene function. To generalize the intended target to other relatable targets, this assay endpoint is annotated to the dna binding intended target family, where the subfamily is basic helix-loop-helix leucine zipper.
Human liver HepG2 cells are transiently transfected with multiple reporter transcription units (MRTUs) in 6-well plates using FuGene 6 reagent (Roche; 3 ml FuGene/1 mg DNA). The MRTU constructs are regulated by a cis-regulating element (promoter). […] A major difference between the CIS and TRANS system is that in CIS activities of endogenous TFs are measured, whereas the TRANS assay evaluates changes in activities of exogenous, chimeric NR-Gal4 proteins. […] At the end of 24 hour incubation, total RNA was isolated using TriZol reagent (Invitrogen). The isolated RNA is then reverse-transcribed using oligo(dT) primer and Mo-MLV reverse transcriptase (Invitrogen) with DNAse I (Ambion) treatment for 30 min. The one-tenth of the produced cDNA was amplified by PCR using Taq DNA polymerase (Invitrogen) and two reporter sequence-specific primers. The PCR products were fluorescently labeled by primer extension with 6-arboxyfluorescein (6-FAM) 5'-labeled reporter sequence-specific primer (2 min at 95 C, 20 s at 68 C and 10 min at 72 C) and these products were digested with 5U of HpaI (New England Biolabs) for 2h at 37 C. The fragments were purified using Qiaquick PCR columns (Qiagen), analyzed on an ABI 3130xL genetic analyzer (Applied Biosystems) with peak positions identified by using a set of X-rhodamine (ROX)-labeled MapMarker1000 molecular weight standards (BioVentures). The raw capillary electrophoresis data was processed using Attagraph software (Attagene).

Myc proto-oncogene protein (Homo sapiens), sequence (P01106 whole entry, looked up): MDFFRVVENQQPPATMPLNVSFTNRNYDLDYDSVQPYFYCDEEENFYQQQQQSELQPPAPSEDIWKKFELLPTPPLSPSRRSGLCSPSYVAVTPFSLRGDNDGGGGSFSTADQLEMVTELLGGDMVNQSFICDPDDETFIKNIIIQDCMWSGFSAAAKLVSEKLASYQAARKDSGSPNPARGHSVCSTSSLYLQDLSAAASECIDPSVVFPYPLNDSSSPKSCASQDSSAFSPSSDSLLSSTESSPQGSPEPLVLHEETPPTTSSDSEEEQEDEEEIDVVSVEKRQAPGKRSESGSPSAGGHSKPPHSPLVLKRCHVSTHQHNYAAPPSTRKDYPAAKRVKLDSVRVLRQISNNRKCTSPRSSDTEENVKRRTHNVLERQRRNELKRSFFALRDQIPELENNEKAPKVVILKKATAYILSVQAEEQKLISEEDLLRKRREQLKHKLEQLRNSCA

Question: Which outcome does the source give for `CCCCCCC(O)CCCCCCCCCCC(=O)O` (stereo not given) here?
Answer: inactive

Question: How did the outcome turn out when `CC[N+](C)(CC)CC` was run?
Answer: inactive

Question: For `O=C(Nc1ccc2c(c1)Cc1ccccc1-2)C(F)(F)F`, which outcome is on record?
Answer: inactive

Question: Which outcome does the source give for `CN(c1nccc(=O)[nH]1)C1CCN(c2nc3ccccc3n2Cc2ccc(F)cc2)CC1` here?
Answer: inactive

Question: For `CC=CC=CCOC(=O)C(C)C`, which outcome is on record?
Answer: inactive

Question: How did the outcome turn out when `CCOC(=O)CC(C)O` (stereo not given) was run?
Answer: inactive

Question: How did the outcome turn out when `C=C(C)C(=O)OCCOCCOCCOC(=O)C(=C)C` was run?
Answer: inactive

Question: With `C=C[Si]1(C)O[Si](C)(C=C)O[Si](C)(C=C)O[Si](C)(C=C)O1` (stereo not given) as the compound, how does the outcome read?
Answer: inactive

Question: For `CC(C)C[C@H](NC(=O)OCC1c2ccccc2-c2ccccc21)C(=O)O`, which outcome is on record?
Answer: inactive

Question: For `CN1C(=O)c2ccccc2C1=O`, which outcome is on record?
Answer: inactive

Question: Which outcome does the source give for `BrCc1cccc(Oc2ccccc2)c1` here?
Answer: inactive

Question: `CC1CCC(C(C)C)C(O)C1` (stereo not given) was tested. Which outcome did it give?
Answer: inactive

Question: For `Cc1ncc([N+](=O)[O-])n1CCO`, which outcome is on record?
Answer: inactive

Question: `Cc1ccc(S(N)(=O)=O)cc1` was tested. Which outcome did it give?
Answer: inactive

Question: How did the outcome turn out when `CCOC(=O)C(C#N)=C(c1ccccc1)c1ccccc1` was run?
Answer: inactive

Question: How did the outcome turn out when `CCOC(=O)[C@@H](C)Oc1ccc(Oc2nc3ccc(Cl)cc3o2)cc1` was run?
Answer: inactive

Question: With `C=Cc1ccc(C)cc1` as the compound, how does the outcome read?
Answer: inactive

Question: How did the outcome turn out when `CC1=CC[C@@]23C[C@@H]1C(C)(C)[C@@H]2CC[C@H]3C` was run?
Answer: inactive

Question: With `CC(=O)OCCCc1ccccc1` as the compound, how does the outcome read?
Answer: inactive

Question: With `C=C(C)CNCC` as the compound, how does the outcome read?
Answer: inactive

Question: How did the outcome turn out when `O=C(c1ccccc1)C(O)c1ccccc1` (stereo not given) was run?
Answer: inactive

Question: How did the outcome turn out when `CC(C)(C)c1ccc(C(=O)O)cc1` was run?
Answer: inactive

Question: For `CN(C)c1ccncc1`, which outcome is on record?
Answer: inactive

Question: Which outcome does the source give for `COS(=O)(=O)O` here?
Answer: inactive

Question: For `CC(C)CC(C)CC(O)CC(C)C` (stereo not given), which outcome is on record?
Answer: inactive

Question: With `CC(C=O)Cc1ccc(C(C)(C)C)cc1` (stereo not given) as the compound, how does the outcome read?
Answer: inactive

Question: For `COc1ccccc1[N+](=O)[O-]`, which outcome is on record?
Answer: inactive

Question: `CN(C)c1cccc(O)c1` was tested. Which outcome did it give?
Answer: inactive

Question: `C[Si](C)(C)O[Si](C)(C)C` was tested. Which outcome did it give?
Answer: inactive

Question: `Oc1c(Cl)cc(Cl)c(Cl)c1Cc1c(O)c(Cl)cc(Cl)c1Cl` was tested. Which AC50 did it give?
Answer: 4.41 µM (active)

Question: How did the outcome turn out when `CCCCCCCCCCCCS(=O)(=O)Cl` was run?
Answer: inactive

Question: For `CCC1CCCCC1`, which outcome is on record?
Answer: inactive

Question: How did the outcome turn out when `O=C(Nc1ccc([N+](=O)[O-])cc1)Nc1ccc([N+](=O)[O-])cc1` (tested in a mixture with another compound) was run?
Answer: inactive

Question: For `C/C=C(\C)C(=O)OCCc1ccccc1`, which outcome is on record?
Answer: inactive

Question: Which outcome does the source give for `c1ccc(CN(Cc2ccccc2)Cc2ccccc2)cc1` here?
Answer: inactive

Question: For `O=C1OC2(c3ccccc31)c1ccc(O)c(Br)c1Oc1c2ccc(O)c1Br`, which outcome is on record?
Answer: inactive

Question: With `CC1(C)O[C@@H]2[C@@H](CO[C@@]3(COS(N)(=O)=O)OC(C)(C)O[C@@H]23)O1` as the compound, how does the outcome read?
Answer: inactive

Question: `O=C(O)COCC(=O)O` was tested. Which outcome did it give?
Answer: inactive

Question: With `CC(=O)O[C@@H]1C[C@@H]2CC[C@@]1(C)C2(C)C` as the compound, how does the outcome read?
Answer: inactive

Question: How did the outcome turn out when `COc1ccc(CCC(C)=O)cc1` was run?
Answer: inactive
